# Reference: paper PMC5540273 (PLoS ONE, 2017)
# Test system: WNK2
# Settings: concentration: 1 μM, replicates: in singlicate; n = 1
# 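Note: KINOMEscan kinase panel screen.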
row,SMILES,%Inh
1,Clc1ccc(-c2cc(-c3c[nH]nc3-c3ccccn3)ccn2)cc1 [GW681251],0%
2,Fc1ccc(Nc2nccc(-c3c(-c4ccc(Cl)cc4)nn4ncccc34)n2)cc1F [GW829058],0%
3,CS(=O)(=O)CCNCc1ccc(-c2ccc3ncnc(Nc4ccc(OCc5ccccc5)c(Cl)c4)c3c2)o1.Cl [GW574783],10%
4,CN1c2ccc(-c3ccc(C(=O)NCCO)cc3)cc2-c2[nH]ncc2S1(=O)=O,0%
5,CCc1nc(-c2cccc(N(C)S(=O)(=O)c3ccccc3)c2)c(-c2ccnc(Nc3ccc(N4CCN(C(C)=O)CC4)nc3)n2)s1 [GSK1645895],0%
6,Oc1ccc2ncnc(Nc3ccc(OCc4ccccc4)cc3)c2c1 [GI262866],0%
7,Cc1ccc(NC(=O)c2cccc(C#N)c2)cc1-c1ccc(C(=O)Nc2ccncc2)cc1 [GSK1398463],6%
8,CC(C)(C)OC(=O)NC1CCCN(c2cc(-c3ccc4c(N)n[nH]c4c3)nc(N)n2)C1 (stereo not drawn) [GSK2286096],70%
9,COc1ccc(Nc2nccc(N3CCC(NC(=O)Nc4ccc5c(c4)OCO5)C3)n2)cc1 (stereo not drawn) [GSK1379745],0%
10,COc1ccc(NC(=O)Nc2ccc(C)c(-c3ccc(C(=O)Nc4ccncc4)cc3)c2)cc1 [GSK1398475],0%
11,Cn1ccc2ncnc(Oc3ccc(NC(=O)Nc4cccnc4)c(Cl)c3)c21,0%
12,Fc1cccc(COc2ccc(Nc3ncnc4cc[nH]c34)cc2Cl)c1,14%
13,Cl.Cl.c1ccc(-c2cc3ccncc3cc2OC2CCNCC2)cc1 [GSK1122999],0%
14,Cc1cccc(-c2nc(Nc3ccc4[nH]nnc4c3)c3ccccc3n2)n1 [GW867587],0%
15,COc1cc2c(Nc3cccc(NC(=O)c4ccccc4)c3)ncnc2cc1OCCCN1CCOCC1 [GSK223810],10%
16,Nc1nccc2scc(-c3ccc4c(c3)CCN4C(=O)Cc3cc(F)ccc3F)c12 [GSK2587663],0%
17,COc1ccc(NC(=O)c2ccc(-c3cc(-c4nnc(C)o4)ccc3C)cc2)cc1 [GW595885],1%
18,FC(F)(F)c1ccc(-c2nn3ncccc3c2-c2ccnc(Nc3cccc(C(F)(F)F)c3)n2)cc1 [GW828205],0%

row,SMILES,%Inh
1,NC(=O)c1sc(-n2cnc3ccccc32)cc1OCc1ccccc1F [GSK1024306],27%
2,Cl.O=S(=O)(c1cccc(F)c1)c1ccc(Nc2ncnc3cc(Br)sc23)cc1Cl [GSK306886],9%
3,CCCc1ccc(S(=O)(=O)NC2CCN(c3ccnc(Nc4ccc(OC)cc4)n3)C2)cc1 (stereo not drawn) [GSK1379737],0%
4,CCn1c(-c2ccncc2)nc2cnccc21 [SB-735216],29%
5,O=C(CCO)NCCn1ccc2ncnc(Nc3ccc(Oc4cccc(C(F)(F)F)c4)c(Cl)c3)c21,0%
6,Cl.Fc1ccccc1COc1ccc(Nc2ncnc3ccc(-c4nnc(C(F)(F)F)o4)cc23)cc1Cl [GW424170],0%
7,Cn1cc(-c2ccc3c(c2)CCN3C(=O)Cc2cccc(C(F)(F)F)c2)c2c(N)ncnc21 [GSK2606414],7%
8,CNc1nccc(-c2c(-c3ccc(F)cc3)ncn2C2CCN(C)CC2)n1 [SB-222903],0%
9,Cl.Cn1ccc(-c2cccc(Nc3ccnc4cc(-c5nccs5)ccc34)c2)n1 [GW525701],18%
10,Fc1ccc(-c2ncn(CCCNCc3ccccc3)c2-c2ccncc2)cc1,0%
11,C[C@@H]1CCN(C(=O)CO)C[C@@H]1N(C)c1ncnc2[nH]ccc12,0%
12,CC(C)(C)c1ccc(-n2cnc3c(N)ncnc32)cc1 [SKF-97263],0%
13,COc1ccc(-c2oc3ncnc(N)c3c2-c2ccc(OC)cc2)cc1 [SB-589132],35%
14,FC(F)(F)c1cc(Nc2nccc(-c3c(-c4ccc(Cl)cc4)nn4ncccc34)n2)ccc1Cl [GW829351],0%
15,O=C(Nc1ccccc1F)NC1CCN(c2ccnc(Nc3ccc(F)cc3)n2)C1 (stereo not drawn) [GSK1379722],0%
16,O=C(NCCCN1CCCC1=O)c1cnc(NCc2cc(Cl)ccc2Cl)nc1NC1CCNCC1,0%
17,Cl.c1ccc(Cn2ncc3cc(Nc4ncnc5ccccc45)ccc32)cc1 [GW273749],3%
18,Fc1cccc(COc2ccc(Nc3ncnc4sc(-c5ccc[nH]5)cc34)cc2Cl)c1 [GW707818],6%

# Test system: WNK3
# Settings: concentration: 1 μM, replicates: in singlicate; n = 1
row,SMILES,%Inh
1,Clc1ccc(-c2cc(-c3c[nH]nc3-c3ccccn3)ccn2)cc1 [GW681251],19%
2,Fc1ccc(Nc2nccc(-c3c(-c4ccc(Cl)cc4)nn4ncccc34)n2)cc1F [GW829058],41%
3,CS(=O)(=O)CCNCc1ccc(-c2ccc3ncnc(Nc4ccc(OCc5ccccc5)c(Cl)c4)c3c2)o1.Cl [GW574783],29%
4,CN1c2ccc(-c3ccc(C(=O)NCCO)cc3)cc2-c2[nH]ncc2S1(=O)=O,0%
5,CCc1nc(-c2cccc(N(C)S(=O)(=O)c3ccccc3)c2)c(-c2ccnc(Nc3ccc(N4CCN(C(C)=O)CC4)nc3)n2)s1 [GSK1645895],16%
6,Oc1ccc2ncnc(Nc3ccc(OCc4ccccc4)cc3)c2c1 [GI262866],0%
7,Cc1ccc(NC(=O)c2cccc(C#N)c2)cc1-c1ccc(C(=O)Nc2ccncc2)cc1 [GSK1398463],18%
8,CC(C)(C)OC(=O)NC1CCCN(c2cc(-c3ccc4c(N)n[nH]c4c3)nc(N)n2)C1 (stereo not drawn) [GSK2286096],8%
9,COc1ccc(Nc2nccc(N3CCC(NC(=O)Nc4ccc5c(c4)OCO5)C3)n2)cc1 (stereo not drawn) [GSK1379745],15%
10,COc1ccc(NC(=O)Nc2ccc(C)c(-c3ccc(C(=O)Nc4ccncc4)cc3)c2)cc1 [GSK1398475],2%
11,Cn1ccc2ncnc(Oc3ccc(NC(=O)Nc4cccnc4)c(Cl)c3)c21,0%
12,Fc1cccc(COc2ccc(Nc3ncnc4cc[nH]c34)cc2Cl)c1,0%
13,Cl.Cl.c1ccc(-c2cc3ccncc3cc2OC2CCNCC2)cc1 [GSK1122999],0%
14,Cc1cccc(-c2nc(Nc3ccc4[nH]nnc4c3)c3ccccc3n2)n1 [GW867587],0%
15,COc1cc2c(Nc3cccc(NC(=O)c4ccccc4)c3)ncnc2cc1OCCCN1CCOCC1 [GSK223810],0%
16,Nc1nccc2scc(-c3ccc4c(c3)CCN4C(=O)Cc3cc(F)ccc3F)c12 [GSK2587663],37%
17,COc1ccc(NC(=O)c2ccc(-c3cc(-c4nnc(C)o4)ccc3C)cc2)cc1 [GW595885],25%
18,FC(F)(F)c1ccc(-c2nn3ncccc3c2-c2ccnc(Nc3cccc(C(F)(F)F)c3)n2)cc1 [GW828205],0%

row,SMILES,%Inh
1,NC(=O)c1sc(-n2cnc3ccccc32)cc1OCc1ccccc1F [GSK1024306],23%
2,Cl.O=S(=O)(c1cccc(F)c1)c1ccc(Nc2ncnc3cc(Br)sc23)cc1Cl [GSK306886],0%
3,CCCc1ccc(S(=O)(=O)NC2CCN(c3ccnc(Nc4ccc(OC)cc4)n3)C2)cc1 (stereo not drawn) [GSK1379737],38%
4,CCn1c(-c2ccncc2)nc2cnccc21 [SB-735216],21%
5,O=C(CCO)NCCn1ccc2ncnc(Nc3ccc(Oc4cccc(C(F)(F)F)c4)c(Cl)c3)c21,0%
6,Cl.Fc1ccccc1COc1ccc(Nc2ncnc3ccc(-c4nnc(C(F)(F)F)o4)cc23)cc1Cl [GW424170],15%
7,Cn1cc(-c2ccc3c(c2)CCN3C(=O)Cc2cccc(C(F)(F)F)c2)c2c(N)ncnc21 [GSK2606414],0%
8,CNc1nccc(-c2c(-c3ccc(F)cc3)ncn2C2CCN(C)CC2)n1 [SB-222903],0%
9,Cl.Cn1ccc(-c2cccc(Nc3ccnc4cc(-c5nccs5)ccc34)c2)n1 [GW525701],50%
10,Fc1ccc(-c2ncn(CCCNCc3ccccc3)c2-c2ccncc2)cc1,0%
11,C[C@@H]1CCN(C(=O)CO)C[C@@H]1N(C)c1ncnc2[nH]ccc12,0%
12,CC(C)(C)c1ccc(-n2cnc3c(N)ncnc32)cc1 [SKF-97263],0%
13,COc1ccc(-c2oc3ncnc(N)c3c2-c2ccc(OC)cc2)cc1 [SB-589132],52%
14,FC(F)(F)c1cc(Nc2nccc(-c3c(-c4ccc(Cl)cc4)nn4ncccc34)n2)ccc1Cl [GW829351],0%
15,O=C(Nc1ccccc1F)NC1CCN(c2ccnc(Nc3ccc(F)cc3)n2)C1 (stereo not drawn) [GSK1379722],38%
16,O=C(NCCCN1CCCC1=O)c1cnc(NCc2cc(Cl)ccc2Cl)nc1NC1CCNCC1,0%
17,Cl.c1ccc(Cn2ncc3cc(Nc4ncnc5ccccc45)ccc32)cc1 [GW273749],0%
18,Fc1cccc(COc2ccc(Nc3ncnc4sc(-c5ccc[nH]5)cc34)cc2Cl)c1 [GW707818],13%
